Experiment [1] has as its target human Peroxisome Proliferator-activated Receptor alpha (PPARa), PPARA (gene 5465) (UniProt Q07869). The experiment is described as follows: ATG_PPARa_TRANS: Attagene TRANS-FACTORIAL HepG2 Assay for human Peroxisome Proliferator-activated Receptor alpha (PPARa) (AID 2283001). In short, it runs like this: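 Reporter transcripts quantified by RT-PCR plus capillary electrophoresis after 24 h treatment, fitted upward relative to DMSO. Cells: human HepG2 transiently carrying multiple GAL4-UAS reporter units driven by NR-Gal4 chimeras.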

Experiment [2] has as its target human Peroxisome Proliferator-activated Receptor delta (PPARd), PPARD (gene 5467) (UniProt Q03181). The experiment is described as follows: ATG_PPARd_TRANS: Attagene TRANS-FACTORIAL HepG2 Assay for human Peroxisome Proliferator-activated Receptor delta (PPARd) (AID 2283002). In short, it runs like this: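 Read-out is induced reporter mRNA, quantified by RT-PCR with fluorescent labelling and capillary electrophoresis after 24 h dosing. Cells are HepG2 transiently carrying multiple GAL4-UAS reporter units driven by exogenous NR-GAL4 chimeras; DMSO serves as baseline.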

Read-out in experiment [3]: Intercellular Adhesion Molecule 1 (ICAM1), ICAM1 (gene 3383)
Kind of experiment: BSK_3C_ICAM1: BioMAP Diversity Plus: 3C Assay for Intercellular Adhesion Molecule 1 (ICAM1) Biomarker Activity (AID 2283003; active = hit-call score of the fitted dose curve at least 0.9, where 1 is the maximum; inactive = score below 0.9). The conditions noted are these: primary human endothelial cells (HUVEC); actives raise or lower the signal. In outline: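 ELISA readout of ICAM1 in human umbilical vein endothelial cells in the 3C system, taken 24 h post-dose. Gain or loss of signal versus DMSO was fitted in both directions, with SRB total-protein staining run in parallel.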

The nature of experiment [4]: BSK_3C_Proliferation: Cell Proliferation Assessment in the BioMAP Diversity Plus: 3C Assay (AID 2283006; active = hit-call score of the fitted dose curve at least 0.9, where 1 is the maximum; inactive = score below 0.9;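 for AC50: potency may reflect either rise or fall in cell number versus DMSO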). The conditions noted are these: primary human endothelial cells (HUVEC). In short, it runs like this:
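Proliferation as total protein: sulforhodamine B (0.1%) stain of TCA-fixed subconfluent human umbilical vein endothelial cells, absorbance 560 nm, 48 h after dosing. Activity fitted in both directions against DMSO baseline.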

Experiment [5] addresses Peroxisome proliferator-activated receptor gamma (Homo sapiens) (UniProt P37231). Kind of experiment: ATG_PPARg_TRANS: Attagene TRANS-FACTORIAL HepG2 Assay for human Peroxisome Proliferator-activated Receptor-gamma (PPARg) (AID 2283007). In outline: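 HepG2 cells are transiently transfected with GAL4-UAS reporter units driven by chimeric NR-Gal4 fusions and dosed for 24 h. Reporter mRNA is quantified by RT-PCR, 6-FAM labelling, HpaI digestion and capillary electrophoresis. Induction is scored against DMSO.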

The target of experiment [6] is Nuclear receptor subfamily 1 group I member 2 (Homo sapiens) (UniProt O75469). The experiment is described as follows: ATG_PXR_TRANS: Attagene TRANS-FACTORIAL HepG2 Assay for human Pregnane X Receptor (PXR) (AID 2283008). In outline:
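Multiplexed TRANS reporter panel in HepG2; this component tracks PXR-Gal4-driven reporter mRNA after 24 h dosing, measured by RT-PCR with capillary electrophoresis fluorescence, fitted against DMSO.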

Experiment [7] deals with human RAR-related Orphan Receptor gamma (RORg), RORC (gene 6097) (UniProt P51449). The experiment is described as follows: ATG_RORg_TRANS: Attagene TRANS-FACTORIAL HepG2 Assay for human RAR-related Orphan Receptor gamma (RORg) (AID 2283011). In short, it runs like this:
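Activity is scored as increase in GAL4-UAS reporter mRNA over DMSO, detected by fluorescent RT-PCR and capillary electrophoresis in HepG2 cells transiently expressing a RORg-Gal4 chimera, 24 h after dosing.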

Experiment [8] deals with human Retinoic Acid Receptor beta (RARb), RARB (gene 5915) (UniProt P10826). Kind of experiment: ATG_RARb_TRANS: Attagene TRANS-FACTORIAL HepG2 Assay for human Retinoic Acid Receptor beta (AID 2283004). In outline: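 HepG2, transient MRTU transfection, NR–Gal4 chimera, 24 h treatment; RT-PCR plus CE fluorescence detection of reporter mRNA; gain of signal vs DMSO.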
In experiment [9] the target is human Retinoic Acid Receptor gamma (RARg), RARG (gene 5916) (UniProt P13631). The experiment is described as follows: ATG_RARg_TRANS: Attagene TRANS-FACTORIAL HepG2 Assay for human Retinoic Acid Receptor gamma (RARg) (AID 2283009). In outline: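 Transactivation of exogenous RARg-Gal4 fusion measured as reporter transcript induction after 24 h in transfected HepG2 cells. RNA reverse-transcribed, amplified, fluorescently labeled and resolved by capillary electrophoresis; increase relative to DMSO.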

For experiment [10], the target named is Retinoic acid receptor alpha (Homo sapiens) (UniProt P10276). Kind of experiment: ATG_RARa_TRANS: Attagene TRANS-FACTORIAL HepG2 Assay for human Retinoic Acid Receptor alpha (RARa) (AID 2283005). In outline:
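Reporter transcripts, measured by RT-PCR with fluorescent labeling and capillary electrophoresis after 24 h dosing, reflect activity of an exogenous human RARa–GAL4 fusion in transiently transfected HepG2. Fitted for increase relative to DMSO.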

Each structure is given as a SMILES string. Inconclusive results are not listed. The source made the active and inactive calls. Rule for the calls, unless noted: active = hit-call score of the fitted dose curve at least 0.9, where 1 is the maximum; inconclusive = response in the unintended direction; inactive = score below 0.9.

This passage reports outcome and AC50 results from PubChem BioAssay (EPA / NIEHS).

In general, AC50 refers to the concentration at which the activity in the assay is half-maximal.

human Retinoic Acid Receptor beta (RARb), RARB (gene 5915), sequence (P10826 whole entry, looked up, the tested form may be a part): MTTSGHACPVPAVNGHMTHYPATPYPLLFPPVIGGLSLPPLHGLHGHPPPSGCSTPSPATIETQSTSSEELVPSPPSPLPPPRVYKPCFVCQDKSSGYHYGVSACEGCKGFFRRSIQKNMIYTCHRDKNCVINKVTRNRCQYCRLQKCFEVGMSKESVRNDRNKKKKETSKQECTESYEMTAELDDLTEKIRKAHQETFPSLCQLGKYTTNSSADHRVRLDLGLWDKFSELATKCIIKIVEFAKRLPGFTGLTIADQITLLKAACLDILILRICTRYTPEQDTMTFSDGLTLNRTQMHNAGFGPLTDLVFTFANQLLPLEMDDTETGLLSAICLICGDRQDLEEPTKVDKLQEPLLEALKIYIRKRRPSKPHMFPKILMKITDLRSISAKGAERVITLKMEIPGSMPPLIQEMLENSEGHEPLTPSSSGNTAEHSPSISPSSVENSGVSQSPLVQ
human Peroxisome Proliferator-activated Receptor alpha (PPARa), PPARA (gene 5465), sequence (Q07869 whole entry, looked up, the tested form may be a part): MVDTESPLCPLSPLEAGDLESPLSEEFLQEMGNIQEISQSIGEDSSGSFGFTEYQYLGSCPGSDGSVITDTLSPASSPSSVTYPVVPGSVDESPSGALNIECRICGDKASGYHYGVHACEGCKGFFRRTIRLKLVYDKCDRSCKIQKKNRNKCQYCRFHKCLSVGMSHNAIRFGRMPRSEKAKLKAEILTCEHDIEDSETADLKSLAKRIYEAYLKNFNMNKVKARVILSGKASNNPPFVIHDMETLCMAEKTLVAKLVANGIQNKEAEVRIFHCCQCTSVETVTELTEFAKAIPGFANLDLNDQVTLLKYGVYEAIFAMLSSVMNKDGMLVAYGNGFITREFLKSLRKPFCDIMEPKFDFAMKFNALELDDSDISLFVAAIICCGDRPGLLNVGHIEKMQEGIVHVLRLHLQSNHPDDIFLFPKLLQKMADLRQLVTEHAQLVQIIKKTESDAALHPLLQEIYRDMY
human Retinoic Acid Receptor gamma (RARg), RARG (gene 5916), sequence (P13631 whole entry, looked up, the tested form may be a part): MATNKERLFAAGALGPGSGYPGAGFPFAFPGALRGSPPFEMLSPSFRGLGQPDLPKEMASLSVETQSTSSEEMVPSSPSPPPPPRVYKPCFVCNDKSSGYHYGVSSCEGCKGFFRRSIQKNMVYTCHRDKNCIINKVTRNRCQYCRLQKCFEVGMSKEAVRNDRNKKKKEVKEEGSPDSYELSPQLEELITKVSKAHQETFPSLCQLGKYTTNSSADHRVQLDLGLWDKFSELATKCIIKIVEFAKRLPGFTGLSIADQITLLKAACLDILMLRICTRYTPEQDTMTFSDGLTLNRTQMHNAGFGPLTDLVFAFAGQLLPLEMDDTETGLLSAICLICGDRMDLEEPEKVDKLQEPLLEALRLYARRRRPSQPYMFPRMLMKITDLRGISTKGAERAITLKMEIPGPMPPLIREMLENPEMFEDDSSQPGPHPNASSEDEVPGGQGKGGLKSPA
human RAR-related Orphan Receptor gamma (RORg), RORC (gene 6097), sequence (P51449 whole entry, looked up, the tested form may be a part): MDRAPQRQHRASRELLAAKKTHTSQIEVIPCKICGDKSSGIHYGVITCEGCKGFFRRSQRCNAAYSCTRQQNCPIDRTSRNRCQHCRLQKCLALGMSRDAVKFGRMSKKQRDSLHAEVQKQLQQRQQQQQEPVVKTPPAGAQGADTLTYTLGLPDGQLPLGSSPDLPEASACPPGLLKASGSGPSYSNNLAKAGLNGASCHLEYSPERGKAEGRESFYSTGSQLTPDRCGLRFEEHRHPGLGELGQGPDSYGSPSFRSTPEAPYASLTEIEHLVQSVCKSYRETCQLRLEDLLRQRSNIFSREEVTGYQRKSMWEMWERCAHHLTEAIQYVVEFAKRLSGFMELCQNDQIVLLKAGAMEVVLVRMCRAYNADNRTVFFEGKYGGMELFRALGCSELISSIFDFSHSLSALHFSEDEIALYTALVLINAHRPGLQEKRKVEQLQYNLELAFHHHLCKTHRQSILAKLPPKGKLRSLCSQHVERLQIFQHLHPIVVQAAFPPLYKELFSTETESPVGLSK
Peroxisome proliferator-activated receptor gamma (Homo sapiens), sequence (P37231 whole entry, looked up, the tested form may be a part): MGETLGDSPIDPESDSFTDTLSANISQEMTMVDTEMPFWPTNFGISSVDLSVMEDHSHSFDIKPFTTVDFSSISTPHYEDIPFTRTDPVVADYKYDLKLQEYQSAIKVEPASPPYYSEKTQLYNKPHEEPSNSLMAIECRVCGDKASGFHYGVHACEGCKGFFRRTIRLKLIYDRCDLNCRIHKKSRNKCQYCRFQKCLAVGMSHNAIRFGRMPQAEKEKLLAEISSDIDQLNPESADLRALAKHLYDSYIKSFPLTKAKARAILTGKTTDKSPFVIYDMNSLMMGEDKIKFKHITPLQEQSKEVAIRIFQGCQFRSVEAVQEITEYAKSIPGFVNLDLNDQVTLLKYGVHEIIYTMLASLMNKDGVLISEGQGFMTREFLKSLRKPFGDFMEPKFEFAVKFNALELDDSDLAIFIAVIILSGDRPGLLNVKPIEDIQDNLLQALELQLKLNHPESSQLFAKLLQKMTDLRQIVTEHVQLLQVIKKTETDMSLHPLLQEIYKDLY
human Peroxisome Proliferator-activated Receptor delta (PPARd), PPARD (gene 5467), sequence (Q03181 whole entry, looked up, the tested form may be a part): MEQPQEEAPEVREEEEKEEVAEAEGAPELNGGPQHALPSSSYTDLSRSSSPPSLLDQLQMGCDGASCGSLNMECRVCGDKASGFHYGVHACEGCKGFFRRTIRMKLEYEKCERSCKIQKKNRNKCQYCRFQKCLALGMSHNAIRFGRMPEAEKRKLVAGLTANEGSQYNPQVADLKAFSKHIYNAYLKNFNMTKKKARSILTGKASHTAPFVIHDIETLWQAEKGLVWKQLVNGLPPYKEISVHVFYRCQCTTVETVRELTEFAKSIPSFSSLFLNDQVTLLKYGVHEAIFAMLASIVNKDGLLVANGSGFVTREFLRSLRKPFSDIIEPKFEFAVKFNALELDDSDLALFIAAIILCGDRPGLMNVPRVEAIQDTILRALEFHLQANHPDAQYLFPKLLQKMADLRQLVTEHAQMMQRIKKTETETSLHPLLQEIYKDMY
Retinoic acid receptor alpha (Homo sapiens), sequence (P10276 whole entry, looked up, the tested form may be a part): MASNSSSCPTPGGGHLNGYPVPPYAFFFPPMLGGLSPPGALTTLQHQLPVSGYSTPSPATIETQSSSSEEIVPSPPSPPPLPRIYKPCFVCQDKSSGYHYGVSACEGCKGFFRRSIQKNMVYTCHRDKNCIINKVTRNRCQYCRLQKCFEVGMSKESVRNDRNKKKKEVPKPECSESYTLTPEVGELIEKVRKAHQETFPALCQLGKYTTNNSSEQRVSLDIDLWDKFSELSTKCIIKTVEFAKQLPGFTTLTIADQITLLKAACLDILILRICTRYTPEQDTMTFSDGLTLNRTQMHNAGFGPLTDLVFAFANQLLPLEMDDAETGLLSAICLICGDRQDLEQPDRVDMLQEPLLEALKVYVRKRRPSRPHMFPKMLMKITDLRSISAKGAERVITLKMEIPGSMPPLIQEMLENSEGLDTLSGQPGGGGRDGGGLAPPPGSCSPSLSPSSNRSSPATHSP
Nuclear receptor subfamily 1 group I member 2 (Homo sapiens), sequence (O75469 whole entry, looked up, the tested form may be a part): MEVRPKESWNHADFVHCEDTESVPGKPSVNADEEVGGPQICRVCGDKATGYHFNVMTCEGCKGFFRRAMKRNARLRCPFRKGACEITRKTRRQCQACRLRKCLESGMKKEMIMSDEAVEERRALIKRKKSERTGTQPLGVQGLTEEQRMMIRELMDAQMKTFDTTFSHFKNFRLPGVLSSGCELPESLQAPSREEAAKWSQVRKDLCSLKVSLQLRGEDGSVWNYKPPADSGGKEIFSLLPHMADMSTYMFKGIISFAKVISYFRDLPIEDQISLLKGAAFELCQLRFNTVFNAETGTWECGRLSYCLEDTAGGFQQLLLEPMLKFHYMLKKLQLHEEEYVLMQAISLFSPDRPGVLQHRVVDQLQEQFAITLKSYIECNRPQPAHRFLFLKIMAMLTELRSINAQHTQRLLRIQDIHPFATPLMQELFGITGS

`ClC1=C(Cl)[C@]2(Cl)[C@H]3[C@H]([C@@H]4C=C[C@H]3C4)[C@@]1(Cl)C2(Cl)Cl`: the result in [1], in [2], in experiment [5] and in experiment [7] was inactive. Also, the AC50 in experiment [3] is 35 µM (active); in [4], 12.2 µM (active); in experiment [6] it was 9.08 µM (active).

In the case of `CCOc1cccc(C2(N3CCN(c4ccccc4)CC3)CCC(C)CC2)c1` (stereo not given), the outcome in [1], in [2], in experiment [8], in experiment [4], in [5] and in experiment [9] was inactive. The outcome in experiment [7] was inactive.

Consider `c1ccc2c(c1)-c1cccc3cccc-2c13`, for which the call in experiment [1], in experiment [2], in experiment [3], in [8], in experiment [10] and in [4] was inactive. Moreover, the result in [5], in experiment [6] and in experiment [9] was inactive.

With `c1ccc2c(c1)oc1ccccc12`, the result in experiment [1], in experiment [2] and in experiment [4] was inactive.

In the case of `CO[C@@H]1[C@H](OC(=O)NC(=O)CCl)CC[C@]2(CO2)[C@H]1[C@@]1(C)O[C@@H]1CC=C(C)C`, the molecule was called inactive in [1], in experiment [2], in [5] and in experiment [6]. The AC50 in [4] is 0.00962 µM (active).

`CN(C)C(=O)Nc1ccc(Cl)cc1`: the molecule was called inactive in experiment [1], in experiment [2], in experiment [3], in experiment [4] and in experiment [5].

Regarding `COc1cc(C=O)cc2c1[C@H](COC(N)=O)[C@]1(OC(C)=O)ON2C[C@H]2[C@@H]1N2C(C)=O`, the molecule was classed as inactive in experiment [1], in experiment [2], in [5] and in experiment [7]. Moreover, the AC50 in [3] was 23.3 µM (active); in experiment [4] it was 0.369 µM (active).

Turning to `O=C(O)C1C2CCC(O2)C1C(=O)O` (stereo not given), the molecule was called inactive in experiment [1], in experiment [2], in experiment [3], in experiment [10], in [6] and in experiment [9]. Also, the outcome in [7] was inactive. Moreover, in experiment [4], the AC50 was 20.5 µM (active).

Consider `CC(C)(O)c1cnn2c(-c3ccc(F)c(-c4c(F)cccc4C#N)c3)cnc2n1`, for which the call in experiment [1], in [2] and in experiment [5] was inactive. Further, the AC50 in experiment [4] is 33.8 µM (active); in [6] it was 0.0774 µM (active).

On to `COP(=S)(OC)SCN1C(=O)c2ccccc2C1=O`, for which the outcome in [1], in experiment [2], in experiment [5] and in experiment [6] was inactive. The AC50 in [4] was 28.4 µM (active).

Take `CCCCCCCCOC(=O)c1ccc(C(=O)OCCCCCCCC)c(C(=O)OCCCCCCCC)c1`: the call in [1], in experiment [8], in experiment [10], in experiment [4] and in experiment [5] was inactive.

In the case of `CS(=O)(=O)NC(=O)c1cc(Oc2ccc(C(F)(F)F)cc2Cl)ccc1[N+](=O)[O-]`, the call in [1], in [8], in [10], in experiment [4], in [9] and in [7] was inactive. The AC50 in [5] is 30.3 µM (active); in [6] it was 7.65 µM (active).

As to `Clc1ccc(C(c2ccc(Cl)cc2)C(Cl)(Cl)Cl)cc1`, the molecule was called inactive in experiment [2] and in experiment [5]. For the same molecule, the AC50 in [3] is 34.7 µM (active); in experiment [4] it was 20.1 µM (active).

For `Cc1ccc(N)c(N)c1`, the result in experiment [1], in experiment [6] and in experiment [9] was inactive. Further, in [4], the AC50 is 2.11 µM (active).

Take `Clc1ccccc1Cl`: the outcome in experiment [1], in [4] and in experiment [5] was inactive.

Consider `CCCCCCCCn1sccc1=O`, for which the molecule was called inactive in [1] and in [7]. The AC50 in experiment [3] is 11.7 µM (active); in experiment [4], 0.796 µM (active); in experiment [5] it was 9.45 µM (active); in [6], 10.7 µM (active).

With `Nc1ccc(N=Nc2ccccc2)cc1`, the result in [1], in [3], in experiment [8], in experiment [10], in experiment [6] and in [9] was inactive. Moreover, the outcome in experiment [7] was inactive. Besides, the AC50 in experiment [4] was 12.2 µM (active); in experiment [5] it was 100 µM (active).

Take `CCCCCOC(=O)c1ccccc1C(=O)OCCCCC`: the call in experiment [1] and in [3] was inactive. Moreover, the AC50 in experiment [4] was 19.1 µM (active); in experiment [5], 49.7 µM (active); in [6], 27.9 µM (active).

Turning to `CN(C)c1ccc(C(=O)c2ccc(N(C)C)cc2)cc1`, the call in experiment [1], in [3], in experiment [6] and in [7] was inactive. Further, the AC50 in experiment [4] is 1.68 µM (active); in experiment [5], 6.44 µM (active).
